This test concerns the target PCSK9 (Homo sapiens, UniProt Q8NBP7;Q8NBP7 Q8NBP7:31-152,Q8NBP7:153-692). The test is described as follows: SPR; vs PCSK9-A5; salmon sperm DNA. The settings on record: tags: ACROBiosystems PC9-H5223; label: 5' dual biotin-iSp18; ssDNA; as PCSK9-A5 except codon 13 CAC unmodified [codon 13 CAC (nt 55-57) unmodified; other codons as PCSK9-A5 (including phenol at codon 9 TTT nt 43-45, cyclopentyl at codon 14 CTT nt 58-60)].

PCSK9, sequence (Q8NBP7 31-152, chain 1 of 2): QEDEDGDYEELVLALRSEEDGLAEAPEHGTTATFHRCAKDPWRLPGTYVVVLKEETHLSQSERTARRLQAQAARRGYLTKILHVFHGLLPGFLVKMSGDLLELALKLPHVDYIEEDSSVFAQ
PCSK9, sequence (Q8NBP7 153-692, chain 2 of 2): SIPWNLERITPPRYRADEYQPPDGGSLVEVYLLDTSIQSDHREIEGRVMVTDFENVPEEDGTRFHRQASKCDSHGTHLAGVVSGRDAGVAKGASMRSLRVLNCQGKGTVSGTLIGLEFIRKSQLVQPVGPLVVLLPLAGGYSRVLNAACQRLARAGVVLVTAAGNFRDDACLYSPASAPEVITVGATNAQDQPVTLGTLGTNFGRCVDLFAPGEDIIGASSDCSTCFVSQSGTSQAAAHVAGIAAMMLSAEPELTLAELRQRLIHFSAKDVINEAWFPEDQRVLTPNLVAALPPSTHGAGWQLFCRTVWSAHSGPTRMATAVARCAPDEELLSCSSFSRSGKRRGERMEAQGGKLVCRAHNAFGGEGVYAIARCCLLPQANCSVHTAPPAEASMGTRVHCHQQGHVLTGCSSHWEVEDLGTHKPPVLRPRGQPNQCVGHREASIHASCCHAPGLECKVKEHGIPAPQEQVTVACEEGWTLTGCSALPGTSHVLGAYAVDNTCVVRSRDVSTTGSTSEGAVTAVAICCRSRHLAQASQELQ

Take “CGAATCAGATTGGACCAGCCACGTTACTGATTCTTCTACCGTTTTTGCCCCCGGCACCTTCTGGAGTCCAGATGTAGGTAG”: the binding signal was ~2 fold reduction in affinity.
